Inconclusive results are not listed. Activity calls are given as the source filed them. Unless noted, calls follow the shape of the dose curve; as a rule, active = well fitted curve in the direction sought with a large enough effect in the repeat runs; inconclusive = weak or mixed curves; inactive = no such curve, though single readings can be large; an effect the other way counts as inactive or inconclusive.
Legend:
[1] = molecular target: Thyrotropin-releasing hormone receptor (Homo sapiens) (UniProt P34981); assay: qHTS assay to identify small molecule agonists of the thyrotropin-releasing hormone receptor (TRHR) signaling pathway (AID 1346891; calls by dose curve; also: series mostly up to about 58 µM)
Chain of Thyrotropin-releasing hormone receptor (Homo sapiens) (P34981 whole entry, looked up): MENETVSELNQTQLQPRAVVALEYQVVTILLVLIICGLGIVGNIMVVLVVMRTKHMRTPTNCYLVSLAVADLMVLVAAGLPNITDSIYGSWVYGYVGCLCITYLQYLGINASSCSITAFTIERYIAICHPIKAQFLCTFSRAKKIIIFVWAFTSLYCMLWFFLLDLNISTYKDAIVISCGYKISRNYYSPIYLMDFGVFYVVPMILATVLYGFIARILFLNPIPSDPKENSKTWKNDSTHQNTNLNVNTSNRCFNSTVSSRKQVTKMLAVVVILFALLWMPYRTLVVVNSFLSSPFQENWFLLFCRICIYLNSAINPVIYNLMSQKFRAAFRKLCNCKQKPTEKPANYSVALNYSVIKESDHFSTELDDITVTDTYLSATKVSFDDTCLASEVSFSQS
Outline: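 Readout was intracellular calcium fluorescence in TRHR-Hek293 cells. Cells were incubated 18 h, dye-loaded 2 h at 37 °C, and treated with compound in agonist mode.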

[2] = Human pregnane X receptor (PXR) small molecule agonists, qHTS cell viability counter screen (AID 1346977); also: nearly all actives have a fitted effect of over 50% in size
Outline: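 In each well, the PXR reporter HepG2 line was checked for viability: CellTiter-Fluor reagent added 23hr post-dosing, fluorescence read after 1hr incubation at 37C.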

[3] = Caspase-3/7 induction in HepG2 cells by small molecules, qHTS assay (AID 1346978); also: nearly all actives have a fitted effect of over 15% in size
Outline: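 Wild-type HepG2 cells, 2,000/well, settled 5 hr at 37 C and 5% CO2, then compound-treated for 17 hr; caspase-3/7 activity read by luminescent Caspase-Glo 3/7 after 30 min at room temperature.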

[4] = Caspase-3/7 induction in CHO-K1 cells by small molecules, qHTS cell viability counter screen (AID 1346979); also: nearly all actives have a fitted effect of over 35% in size
Outline: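 Following a 5hr settling period, CHO-K1 cells at 1,500 per well received DMSO-dissolved compounds. Cell viability was quantified 16hr later by CellTiter-Fluor fluorescence, measured after 1hr with reagent at 37C.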

[5] = Caspase-3/7 induction in HepG2 cells by small molecules, qHTS cell viability counter screen (AID 1346981); also: series mostly up to about 92 µM; nearly all actives have a fitted effect of over 30% in size
Outline: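 Wild-type HepG2 cells, 2,000/well, settled 5 hr at 37 C, 5% CO2 before compound addition. Viability read by CellTiter-Fluor fluorescence, reagent added after 16 hr compound exposure, then 1 hr at 37C, in the same wells as the caspase read.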

[6] = molecular target: Nuclear receptor subfamily 1 group I member 2 (Rattus norvegicus) (UniProt Q9R1A7); assay: Rat pregnane X receptor (rPXR) activation by small molecules, qHTS assay (AID 1346983); conditions: rPXR luciferase reporter cells, One-Glo luminescence, 24 h; active compounds read high; also: nearly all actives have a fitted effect of over 20% in size
Chain of Nuclear receptor subfamily 1 group I member 2 (Rattus norvegicus) (Q9R1A7 whole entry, looked up): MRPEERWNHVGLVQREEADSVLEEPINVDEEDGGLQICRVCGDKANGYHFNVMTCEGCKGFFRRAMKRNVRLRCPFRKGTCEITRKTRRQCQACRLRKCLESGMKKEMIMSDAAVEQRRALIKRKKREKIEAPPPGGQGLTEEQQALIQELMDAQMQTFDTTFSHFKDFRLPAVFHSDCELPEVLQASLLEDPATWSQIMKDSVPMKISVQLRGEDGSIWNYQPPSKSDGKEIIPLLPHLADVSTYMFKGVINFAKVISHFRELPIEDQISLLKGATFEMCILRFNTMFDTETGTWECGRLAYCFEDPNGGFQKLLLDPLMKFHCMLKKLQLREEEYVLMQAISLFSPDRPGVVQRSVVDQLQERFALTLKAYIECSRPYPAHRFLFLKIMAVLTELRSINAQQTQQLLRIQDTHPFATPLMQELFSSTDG
Outline: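 Cell-based rPXR activation assay: rPXR cells, 2,000 per well, rested 5hr at 37 C, then exposed to compounds in DMSO for 24 hr at 37 C. Luciferase activity read by One-Glo luminescence after 30 min at room temperature.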

[7] = molecular target: Nuclear receptor subfamily 1 group I member 2 (Homo sapiens) (UniProt O75469); assay: CYP3A4 induction through human pregnane X receptor (PXR) by small molecules, qHTS assay (AID 1346984); also: nearly all actives have a fitted effect of over 40% in size; also: potency is read from the fitted curve at half-maximal effect
Chain of Nuclear receptor subfamily 1 group I member 2 (Homo sapiens) (O75469 whole entry, looked up): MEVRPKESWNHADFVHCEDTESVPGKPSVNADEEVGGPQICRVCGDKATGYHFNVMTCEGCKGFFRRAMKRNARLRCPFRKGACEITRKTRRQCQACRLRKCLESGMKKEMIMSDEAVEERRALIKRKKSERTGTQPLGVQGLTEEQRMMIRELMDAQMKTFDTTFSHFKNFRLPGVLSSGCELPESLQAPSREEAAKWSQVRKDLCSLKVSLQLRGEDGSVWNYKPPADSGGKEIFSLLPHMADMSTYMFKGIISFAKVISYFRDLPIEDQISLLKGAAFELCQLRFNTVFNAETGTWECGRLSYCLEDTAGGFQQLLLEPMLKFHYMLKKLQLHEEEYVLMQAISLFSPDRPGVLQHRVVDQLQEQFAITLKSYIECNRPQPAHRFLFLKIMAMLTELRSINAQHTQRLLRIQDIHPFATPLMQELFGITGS
Outline: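 DPX-2 HepG2 cells carrying a PXR response element and CYP3A4-promoter luciferase construct, treated with compounds 24 hr at 37C. Then P450-Glo CYP3A4 Luciferin-IPA substrate (3uM final) for 3 hr at 37C, One-Glo added, luminescence read.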

[8] = molecular target: Nuclear receptor subfamily 1 group I member 2 (Homo sapiens) (UniProt O75469); assay: Human pregnane X receptor (PXR) activation by small molecules, qHTS assay (AID 1346985); also: nearly all actives have a fitted effect of over 40% in size; also: potency is read from the fitted curve at half-maximal effect
Outline: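 DPX-2 cells (HepG2 co-transfected with a PXR response element and a CYP3A4-promoter luciferase construct) were seeded at 2,000 per well, rested 5 hr at 37C, then exposed to DMSO-dissolved compounds for 24 hr. Activation was read as luciferase luminescence.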

[9] = molecular target: Cytochrome P450 2D6 (Homo sapiens) (UniProt P10635); assay: Cytochrome P450 Family 2 Subfamily D Member 6 (CYP2D6) small molecule antagonists: luciferase reporter qHTS assay (AID 1671196); also: nearly all actives have a fitted effect of over 50% in size; also: potency is read from the fitted curve at half-maximal effect
Chain of Cytochrome P450 2D6 (Homo sapiens) (P10635 whole entry, looked up): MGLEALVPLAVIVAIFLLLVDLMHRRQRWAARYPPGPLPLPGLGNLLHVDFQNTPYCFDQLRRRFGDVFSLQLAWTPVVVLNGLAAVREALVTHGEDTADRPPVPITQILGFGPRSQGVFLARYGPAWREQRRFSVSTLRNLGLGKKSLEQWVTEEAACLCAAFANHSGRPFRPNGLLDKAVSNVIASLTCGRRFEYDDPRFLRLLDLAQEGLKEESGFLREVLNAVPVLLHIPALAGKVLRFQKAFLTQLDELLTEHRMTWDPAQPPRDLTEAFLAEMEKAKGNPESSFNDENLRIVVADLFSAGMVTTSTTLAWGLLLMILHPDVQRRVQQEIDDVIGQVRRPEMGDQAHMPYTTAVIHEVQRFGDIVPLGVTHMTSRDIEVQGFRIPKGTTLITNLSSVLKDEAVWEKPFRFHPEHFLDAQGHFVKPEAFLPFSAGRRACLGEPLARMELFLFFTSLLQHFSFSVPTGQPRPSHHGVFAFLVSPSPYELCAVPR
Outline: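 Cell-free P450-Glo system: CYP2D6 with proluciferin substrate was pre-incubated with compound for 10 min, then reacted with NADPH regeneration for 1 h at room temperature. Luciferin product was detected after 20 min, and data were reported as relative luminescence units.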

[10] = molecular target: Cytochrome P450 2C19 (Homo sapiens) (UniProt P33261); assay: Cytochrome P450 Family 2 Subfamily C Member 19 (CYP2C19) small molecule antagonists: luciferase reporter qHTS assay (AID 1671197); also: nearly all actives have a fitted effect of over 65% in size; also: potency is read from the fitted curve at half-maximal effect
Chain of Cytochrome P450 2C19 (Homo sapiens) (P33261 whole entry, looked up): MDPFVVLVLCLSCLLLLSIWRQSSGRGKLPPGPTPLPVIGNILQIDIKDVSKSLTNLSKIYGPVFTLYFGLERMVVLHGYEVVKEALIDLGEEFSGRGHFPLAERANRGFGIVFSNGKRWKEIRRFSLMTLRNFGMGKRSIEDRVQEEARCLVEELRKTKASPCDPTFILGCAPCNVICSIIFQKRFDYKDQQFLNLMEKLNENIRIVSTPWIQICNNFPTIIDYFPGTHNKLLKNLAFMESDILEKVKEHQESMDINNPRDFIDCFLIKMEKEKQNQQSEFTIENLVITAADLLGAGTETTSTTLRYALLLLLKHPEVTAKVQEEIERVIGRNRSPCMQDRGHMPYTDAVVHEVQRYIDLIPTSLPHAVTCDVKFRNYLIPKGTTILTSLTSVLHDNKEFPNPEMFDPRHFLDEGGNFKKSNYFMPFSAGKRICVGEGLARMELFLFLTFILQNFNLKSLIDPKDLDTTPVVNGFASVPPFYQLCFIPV
Outline: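 Luminescent readout of CYP2C19 activity: luciferin product detected 20 min after adding detection reagent. Before that, compound and enzyme-substrate mix preincubated 10 min at room temperature; NADPH-regenerating system started a 1 h, 37C reaction. Ketoconazole as positive control.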

[11] = molecular target: Cytochrome P450 2C9 (Homo sapiens) (UniProt P11712); assay: Cytochrome P450 Family 2 Subfamily C Member 9 (CYP2C9) small molecule antagonists: luciferase reporter qHTS assay (AID 1671198); also: nearly all actives have a fitted effect of over 50% in size; also: potency is read from the fitted curve at half-maximal effect
Chain of Cytochrome P450 2C9 (Homo sapiens) (P11712 whole entry, looked up): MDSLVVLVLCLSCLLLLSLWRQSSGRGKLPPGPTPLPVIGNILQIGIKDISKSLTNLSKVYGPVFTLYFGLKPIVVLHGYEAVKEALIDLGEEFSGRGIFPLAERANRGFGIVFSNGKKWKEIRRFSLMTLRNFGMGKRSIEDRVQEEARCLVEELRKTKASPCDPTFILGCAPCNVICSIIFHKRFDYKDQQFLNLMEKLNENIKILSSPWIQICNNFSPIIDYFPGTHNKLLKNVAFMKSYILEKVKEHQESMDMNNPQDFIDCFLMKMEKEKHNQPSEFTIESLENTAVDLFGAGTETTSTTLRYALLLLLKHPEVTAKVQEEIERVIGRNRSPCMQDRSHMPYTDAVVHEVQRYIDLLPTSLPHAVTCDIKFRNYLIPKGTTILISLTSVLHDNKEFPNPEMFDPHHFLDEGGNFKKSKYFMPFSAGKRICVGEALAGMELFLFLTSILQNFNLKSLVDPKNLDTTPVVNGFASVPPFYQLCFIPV
Outline: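 P450-Glo proluciferin substrate with CYP2C9 enzyme; 10 min RT preincubation, then NADPH regeneration 1 h at 37C; luciferin detection reagent 20 min RT, luminescence in relative luminescence units.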

[12] = molecular target: Cytochrome P450 1A2 (Homo sapiens) (UniProt P05177); assay: Cytochrome P450 Family 1 Subfamily A Member 2 (CYP1A2) small molecule antagonists: luciferase reporter qHTS assay (AID 1671199); also: nearly all actives have a fitted effect of over 50% in size; also: potency is read from the fitted curve at half-maximal effect
Chain of Cytochrome P450 1A2 (Homo sapiens) (P05177 whole entry, looked up): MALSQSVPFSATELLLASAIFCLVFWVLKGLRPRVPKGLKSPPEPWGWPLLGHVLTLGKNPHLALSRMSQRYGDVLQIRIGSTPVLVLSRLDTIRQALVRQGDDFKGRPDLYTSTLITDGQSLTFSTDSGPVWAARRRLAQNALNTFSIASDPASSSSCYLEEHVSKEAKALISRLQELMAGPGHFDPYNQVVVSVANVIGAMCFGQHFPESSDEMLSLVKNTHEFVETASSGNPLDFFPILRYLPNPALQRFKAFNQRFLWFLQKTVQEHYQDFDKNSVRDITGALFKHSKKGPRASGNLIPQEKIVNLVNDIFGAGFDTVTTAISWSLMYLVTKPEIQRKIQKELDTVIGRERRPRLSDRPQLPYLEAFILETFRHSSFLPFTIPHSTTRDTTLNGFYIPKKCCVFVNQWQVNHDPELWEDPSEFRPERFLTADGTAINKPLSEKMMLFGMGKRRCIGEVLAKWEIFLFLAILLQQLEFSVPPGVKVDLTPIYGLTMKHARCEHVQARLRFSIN
Outline: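 P450-Glo CYP1A2 enzyme–proluciferin substrate mix with compound 10 min at room temperature, then NADPH regeneration 1 h at room temperature. Luciferin detection reagent added, luminescence read after 20 min; furafylline positive control.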

[13] = molecular target: Voltage-gated inwardly rectifying potassium channel KCNH2 (Homo sapiens) (UniProt Q12809); assay: Human Ether-a-go-go-Related Gene (hERG) channel small molecule antagonists: fluorescence cell-based qHTS assay (AID 1671200); also: nearly all actives have a fitted effect of over 50% in size; also: potency is read from the fitted curve at half-maximal effect
Chain of Voltage-gated inwardly rectifying potassium channel KCNH2 (Homo sapiens) (Q12809 whole entry, looked up): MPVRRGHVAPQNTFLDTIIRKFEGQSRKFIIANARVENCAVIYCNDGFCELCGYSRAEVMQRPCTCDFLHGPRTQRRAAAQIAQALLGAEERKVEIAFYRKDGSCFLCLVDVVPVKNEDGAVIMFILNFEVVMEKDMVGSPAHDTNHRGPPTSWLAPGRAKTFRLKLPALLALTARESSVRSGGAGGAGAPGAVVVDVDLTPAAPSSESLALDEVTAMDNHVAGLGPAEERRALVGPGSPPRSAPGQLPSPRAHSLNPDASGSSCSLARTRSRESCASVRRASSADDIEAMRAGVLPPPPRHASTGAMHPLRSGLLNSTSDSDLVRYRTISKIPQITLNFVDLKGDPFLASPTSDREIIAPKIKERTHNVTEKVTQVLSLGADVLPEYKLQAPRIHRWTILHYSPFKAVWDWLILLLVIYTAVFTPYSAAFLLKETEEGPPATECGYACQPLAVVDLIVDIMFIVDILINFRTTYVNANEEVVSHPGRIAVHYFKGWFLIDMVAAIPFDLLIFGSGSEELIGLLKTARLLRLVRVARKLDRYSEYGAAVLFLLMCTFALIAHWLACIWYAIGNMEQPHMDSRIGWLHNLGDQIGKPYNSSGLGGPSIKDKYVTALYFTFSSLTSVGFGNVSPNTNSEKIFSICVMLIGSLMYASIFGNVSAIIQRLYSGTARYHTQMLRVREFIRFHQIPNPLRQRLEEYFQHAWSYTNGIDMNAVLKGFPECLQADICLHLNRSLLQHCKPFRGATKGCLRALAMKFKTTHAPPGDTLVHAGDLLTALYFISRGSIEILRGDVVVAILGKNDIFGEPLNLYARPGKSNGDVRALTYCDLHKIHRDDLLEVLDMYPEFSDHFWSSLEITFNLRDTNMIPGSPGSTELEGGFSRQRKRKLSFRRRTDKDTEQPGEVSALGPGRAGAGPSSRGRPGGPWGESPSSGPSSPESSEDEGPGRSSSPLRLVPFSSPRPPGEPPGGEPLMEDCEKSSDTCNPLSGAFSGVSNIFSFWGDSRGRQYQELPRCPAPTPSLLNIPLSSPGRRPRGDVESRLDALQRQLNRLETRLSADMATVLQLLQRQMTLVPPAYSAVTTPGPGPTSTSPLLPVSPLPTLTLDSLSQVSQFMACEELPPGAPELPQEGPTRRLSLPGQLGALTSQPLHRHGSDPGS
Outline: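 In this thallium-flux screen, overnight-cultured U2OS cells bearing the channel are dye-loaded in darkness for an hour, rested 10 min at room temperature, and then monitored kinetically at 480/540 nm for two minutes post-stimulus.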

[14] = Caspase-3/7 induction in CHO-K1 cells by small molecules, qHTS assay (AID 1346980); also: nearly all actives have a fitted effect of over 15% in size
Outline: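 Wild-type CHO-K1 cells exposed to compounds for 17hr at 37 C, 5% CO2. Caspase-3/7 activity then measured by Caspase-Glo 3/7 luminescence after 30min at room temperature.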

[15] = molecular target: Nuclear receptor subfamily 1 group I member 2 (Homo sapiens) (UniProt O75469); assay: Human pregnane X receptor (PXR) small molecule agonists, qHTS assay (AID 1346982); also: nearly all actives have a fitted effect of over 35% in size; also: potency is read from the fitted curve at half-maximal effect
Outline: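 PXR-Luc HepG2 reporter cells (CYP3A4-driven luciferase) in 5% charcoal-stripped FBS medium, plated 5 h before compound addition, then treated 24 h at 37C. Luciferase read by ONE-Glo luminescence after 30 min at room temperature.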

[16] = molecular target: Cytochrome P450 3A4 (Homo sapiens) (UniProt P08684); assay: Cytochrome P450 Family 3 Subfamily A Member 4 (CYP3A4) small molecule antagonists: luciferase reporter qHTS assay (AID 1671201)
Chain of Cytochrome P450 3A4 (Homo sapiens) (P08684 whole entry, looked up): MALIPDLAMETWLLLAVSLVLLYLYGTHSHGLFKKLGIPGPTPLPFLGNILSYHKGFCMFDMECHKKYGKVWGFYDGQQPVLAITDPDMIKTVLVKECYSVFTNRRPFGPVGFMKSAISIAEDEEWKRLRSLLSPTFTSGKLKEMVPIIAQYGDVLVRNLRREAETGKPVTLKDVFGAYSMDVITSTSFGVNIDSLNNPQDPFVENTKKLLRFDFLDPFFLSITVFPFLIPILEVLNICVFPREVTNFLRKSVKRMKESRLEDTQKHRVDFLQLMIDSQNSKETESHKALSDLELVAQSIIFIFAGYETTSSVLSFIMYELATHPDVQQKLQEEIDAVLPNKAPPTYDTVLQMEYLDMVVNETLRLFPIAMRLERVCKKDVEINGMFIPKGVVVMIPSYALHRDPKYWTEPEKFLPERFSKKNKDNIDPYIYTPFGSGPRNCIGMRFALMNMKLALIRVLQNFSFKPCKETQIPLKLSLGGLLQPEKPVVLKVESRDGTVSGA
Outline: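 CYP3A4 activity was followed with a P450-Glo proluciferin substrate. Test compounds in DMSO were preincubated 10 min; NADPH regeneration then ran 1 h, and light output was read 20 min after detection reagent.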
% is scaled to controls: 0 for no effect and ±100 for the full control effect.

CCCC(=O)O[C@]1(C(=O)CO)CC[C@H]2[C@@H]3CCC4=CC(=O)CC[C@]4(C)[C@H]3[C@@H](O)C[C@@]21C
inactive: outcome [1] | Potency [2] | Potency [3] | Potency [4] | Potency [5] | max activation [6] 8.95% | Potency [7] | Potency [8] | Potency [9] | Potency [10] | Potency [11] | Potency [12] | Potency [13]

O=S(O)CO
inactive: outcome [1] | Potency [3] | Potency [4] | outcome [14] | Potency [5] | Potency [15] | Potency [10] | Potency [11] | Potency [12] | Potency [13]

CS(=O)(=O)O
inactive: outcome [1] | Potency [3] | Potency [4] | outcome [14] | Potency [5] | Potency [15] | Potency [10] | Potency [11] | Potency [13] | Potency [16]
active: Potency [12] 31.9 µM

O=C(CCCN1CCN(c2ccccn2)CC1)c1ccc(F)cc1
active: Potency [15] 6.68 µM | Potency [7] 12.6 µM | Potency [8] 10 µM | Potency [9] 11 µM | Potency [10] 34.7 µM | Potency [11] 7.76 µM | Potency [13] 6.74 µM
inactive: outcome [1] | Potency [3] | Potency [4] | outcome [14] | Potency [5] | max activation [6] 0.0374% | Potency [12] | Potency [16]

CCCCCCCCS(=O)(=O)Cl
inactive: outcome [1] | Potency [3] | Potency [4] | outcome [14] | Potency [5] | Potency [15] | Potency [10] | Potency [12] | Potency [13]
active: Potency [11] 32 µM

C[C@@H]1CCN(C(=O)[C@H](CCCN=C(N)N)NS(=O)(=O)c2cccc3c2NC[C@H](C)C3)[C@@H](C(=O)O)C1
inactive: outcome [1] | Potency [3] | Potency [4] | outcome [14] | Potency [5] | Potency [15] | max activation [6] -0.172% | Potency [7] | Potency [8] | Potency [9] | Potency [10] | Potency [11]

OC(CCN1CCCCC1)(c1ccccc1)C1CC2C=CC1C2 (stereo not drawn)
inactive: outcome [1] | Potency [3] | Potency [4] | outcome [14] | Potency [5] | max activation [6] -2.76% | Potency [11] | Potency [12]
active: Potency [15] 10.6 µM | Potency [7] 28.2 µM | Potency [9] 0.776 µM

C=C1CC[C@H]2C[C@@H]1C2(C)C
inactive: outcome [1] | Potency [2] | Potency [3] | Potency [4] | Potency [5] | Potency [15] | Potency [9] | Potency [10] | Potency [13] | Potency [16]

Nc1c2c(nc3ccccc13)CCCC2O (stereo not drawn)
inactive: outcome [1] | Potency [2] | Potency [3] | Potency [4] | Potency [5] | Potency [15] | Potency [10] | Potency [11] | Potency [13]
active: Potency [12] 15.5 µM

CC(NC(CCc1ccccc1)C(=O)O)C(=O)N1C(=O)N(C)CC1C(=O)O (stereo not drawn)
inactive: outcome [1] | Potency [3] | Potency [4] | outcome [14] | Potency [5] | Potency [15] | Potency [9] | Potency [10] | Potency [11] | Potency [12] | Potency [13] | Potency [16]

Cc1ccc(=O)n(-c2ccccc2)c1
inactive: outcome [1] | Potency [3] | Potency [4] | outcome [14] | Potency [5] | Potency [15] | Potency [9] | Potency [11] | Potency [13]
